Structures are written as SMILES. Results filed as inconclusive are left out. A number with no mark means an inactive call. Active and inactive are the calls of the source. The call rests on the fitted dose curve; in most records, active means well fitted inhibition curve with a large enough effect; inconclusive means small, poorly fitted or top-dose-only effect; inactive means no such curve, though single readings can be large or run the other way.
On the % scale 0 is the no-effect control and ±100 the full control effect; potency means the concentration at half of the fitted maximal effect.

A short description of this test: Counterscreen qHTS for Identification of Calcium Integrin Binding Protein 1 (CIB1) Competitor. Conditions: series mostly up to 114 µM; activity, negative = inhibition: at the top concentration. Put shortly: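 Counterscreen FP assay: CIB1-GST 1 uM in 5 mM HEPES pH 7.4, 125 mM NaCl, 5 mM CaCl2, 0.01% Tween20, with compounds up to 114 uM for 15 min, then 100 nM FITC-labelled scrambled peptide, 15 min, polarization read ex 480/em 540.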
In general terms: A counterscreen serves to expose hits that act by an unwanted route or on another target.
`Cc1c(C)n(Cc2ccc(-c3ccccc3C(=O)O)cc2)c2ccc(C(=O)N[C@@H](C)c3ccc([N+](=O)[O-])cc3)cc12`: the “activity, negative = inhibition” value is 6.01%.

As to `Cc1nc(C(=O)NCC(=O)O)c(O)c2ccc(Oc3ccccc3)cc12`, the “activity, negative = inhibition” value is -3.15%.

For `O=C(Nc1ccc(S(=O)(=O)N2CCOCC2)cc1)c1cc(Cl)ccc1NS(=O)(=O)c1ccc(Cl)s1`, the “activity, negative = inhibition” value is 133%.

In the case of `C[n+]1cc2c3c(ccc2c2ccc4cc5c(cc4c21)OCO5)OCO3`, the “activity, negative = inhibition” value was 0.97% [at 57.1 µM].

For the molecule `CCc1ccc(C=C2SC(=S)NC2=O)cc1`, the “activity, negative = inhibition” value was 0.832%.

On to `CN1CCC(N(Cc2cccs2)c2ccccc2)CC1`, for which the “activity, negative = inhibition” value is 7.51%.

Take `COc1ccc2c(=O)n3nc(Nc4cccc(N5CCN(C)CC5)c4)sc3nc2c1`: the “activity, negative = inhibition” value is -9.89%.

Take `Cc1ccc(S(=O)(=O)Nc2cnccc2C(=O)Nc2ccc(-c3nn[nH]n3)cc2)cc1`: the “activity, negative = inhibition” value is -29.5%.

With `COc1ccc2nc(S(=O)Cc3ncc(C)c(OC)c3C)[nH]c2c1` (centres undefined), the “activity, negative = inhibition” value is -29%.

As for `O=c1[nH]nc(Sc2ncc([N+](=O)[O-])s2)n1-c1ccc2c(c1)OCCO2`, the “activity, negative = inhibition” value is 11.8% [at 229 µM].

With `Cc1ccccc1NC(=O)CN1C(=O)N/C(=C\c2cn(-c3cccc(C(=O)O)c3)cn2)C1=O`, the “activity, negative = inhibition” value was -15.3%.

Take `NS(=O)(=O)c1ccc(Nc2nc(-c3ccccc3)cs2)cc1`: the Potency was 44.7 µM (active).

For `NC(=O)C1CCN(c2ncc(Br)s2)CC1`, the Potency was 39.8 µM (active).

With `O=[N+]([O-])c1ccc(O)c2ncccc12`, the “activity, negative = inhibition” value is -1.58%.

`Cn1cnc(-c2nccc3c(=O)[nH]c(OCCCC(F)(F)F)nc23)c1`: the “activity, negative = inhibition” value was -20.2%.

Take `Cc1ccc(S(=O)(=O)Nc2cnccc2C(=O)Nc2nc(-c3ccc(Cl)cc3)cs2)cc1`: the “activity, negative = inhibition” value was 43.7%.

As to `C[C@H](Cc1ccc(O)c(O)c1)[C@@H](C)Cc1ccc(O)c(O)c1`, the Potency was 12.6 µM (active).

On to `CCN(CC)C(=S)SSC(=S)N(CC)CC`, for which the Potency result was “inactive”.

On to `O=C1CCC2=C1C1(CCCC1)N=C(Nc1nc3ccccc3o1)N2`, for which the “activity, negative = inhibition” value was -0.897%.

Regarding `O=S(=O)(Nc1nc2ccccc2s1)c1ccc(NCc2ccc(Br)cc2O)cc1`, the “activity, negative = inhibition” value is -7.61%.

Turning to `O=C1CCCC2=C1C(c1ccn[nH]1)N=C(Nc1nc3ccccc3o1)N2` (centres undefined), the “activity, negative = inhibition” value was -21.7%.

Consider `CO[C@@]12[C@H](COC(N)=O)C3=C(C(=O)C(C)=C(N)C3=O)N1C[C@@H]1N[C@@H]12`, for which the “activity, negative = inhibition” value was -15.1%.

For the molecule `Cc1ccc([S+](=O)([O-])Nc2nn3c(=O)c4ccccc4nc3s2)cc1C`, the “activity, negative = inhibition” value was 28.9%.

Take `CN(C)c1cnc2c(O)cccc2c1`: the “activity, negative = inhibition” value is -19.3%.

For the molecule `Oc1cccc2c(-c3nn[nH]n3)ccnc12`, the “activity, negative = inhibition” value is -28.8%.

For `COc1cc(C(=O)NS(=O)(=O)c2ccccc2C)ccc1Cc1cn(C)c2ccc(NC(=O)OC3CCCC3)cc12`, the “activity, negative = inhibition” value was 37.6%.

Turning to `O=C1CCCC2=C1C1(CCOCC1)N=C(Nc1nc3ccccc3o1)N2`, the “activity, negative = inhibition” value is 7.29%.

`CCCCCCCCOc1ccccc1C(=O)Nc1ccc(C(=O)OCC[N+](C)(CC)CC)cc1`: the Potency entry was “inactive”.

In the case of `CN1CCN(c2ccc(-c3cc(O)c4ncccc4c3)cc2)CC1`, the “activity, negative = inhibition” value was -1.91%.

The record behind these values is PubChem BioAssay AID1508619 (National Center for Advancing Translational Sciences (NCATS), 2020).
